Inconclusive results are not listed. The source made the active and inactive calls. The call rests on the fitted dose curve; in most records, active means well fitted curve in the direction sought with a large enough effect; inconclusive means small, poorly fitted or top-dose-only effect, or another doubt; inactive means no such curve, though single readings can be large; an effect the other way counts as inactive or inconclusive.

The values that follow come from PubChem BioAssay (NCATS).

Assay [1] is described as follows: qHTS for Inhibitors of the Aldehyde Dehydrogenase Family (ALDH1A2, ALDH1A3, ALDH2, ALDH3A1) (AID 2061307; further: nearly all actives have a fitted effect of over 50% in size; on Potency: test system not described further here; potency means the concentration at half of the fitted maximal effect). (In general: In qHTS, concentration-response curves come from the screen itself.)
The target of assay [2] is Retinaldehyde dehydrogenase 3 (Homo sapiens) (UniProt P47895). As to the kind of experiment: qHTS for Inhibitors of the Aldehyde Dehydrogenase Family (ALDH1A3) Confirmatory screens (AID 2061311). Further: nearly all actives have a fitted effect of over 60% in size. Further: potency means the concentration at half of the fitted maximal effect.
Assay [3] has as its target Retinal dehydrogenase 2 (Homo sapiens) (UniProt O94788). In words: qHTS for Inhibitors of the Aldehyde Dehydrogenase Family (ALDH1A2) Confirmation screens (AID 2061314). Further: nearly all actives have a fitted effect of over 65% in size. Further: potency means the concentration at half of the fitted maximal effect.
Assay [4] deals with Aldehyde dehydrogenase 1A1 (Homo sapiens) (UniProt P00352). As to the kind of experiment: qHTS for Inhibitors of the Aldehyde Dehydrogenase Family (ALDH1A1) Confirmatory screens (AID 2061316). Further: nearly all actives have a fitted effect of over 65% in size. Further: potency means the concentration at half of the fitted maximal effect.
Assay [5] has as its target Retinaldehyde dehydrogenase 3 (Homo sapiens) (UniProt P47895). As to the kind of experiment: qHTS for Inhibitors of the Aldehyde Dehydrogenase Family (ALDH1A3) Primary screen (AID 2061315).
In assay [6] the target is Aldehyde dehydrogenase, mitochondrial (Homo sapiens) (UniProt P05091). In words: qHTS for Inhibitors of the Aldehyde Dehydrogenase Family (ALDH2) Primary screen (AID 2061308). Further: nearly all actives have a fitted effect of over 55% in size.

Take `O=C(Nc1ncc(Cc2ccc(C(F)(F)F)cc2)s1)c1ccc(-c2ccccc2[N+](=O)[O-])o1`: the Potency was 12.7 µM (active) in assay [1], 11.3 µM (active) in assay [2], 25.2 µM (active) in assay [3] and 6.34 µM (active) in assay [4].
Regarding `COc1ccc(-n2c(C)c(C(C)=O)c3cc(OC(=O)COc4ccccc4)ccc32)cc1`, the Potency entry in assay [1], in assay [2], in assay [3] and in assay [4] was “inactive” in each case.
Regarding `Cn1sc(=O)n(Cc2ccccc2)c1=O`, the Potency in assay [1] is 10.1 µM (active); in assay [2], 12.7 µM (active); in assay [3], 8.96 µM (active); in assay [4] it was 0.283 µM (active).
The like results for `CCOC(=O)c1c(C)n(-c2ccccc2)c2ccc(OC(=O)c3ccccc3)cc12` were, in that order, “inactive”, “inactive”, “inactive” and “inactive”.
The like results for `CC(=O)c1c(C)n(-c2ccc(C)cc2)c2ccc(OC(=O)COc3ccccc3)cc12` were, in that order, “inactive”, “inactive”, “inactive” and “inactive”.
With `COc1ccc(-c2nc(CCNC(=O)c3c(F)cccc3Cl)cs2)cc1`, the Potency result in assay [1], in assay [2], in assay [3] and in assay [4] was “inactive” throughout.
For `C[C@@H](CO)Nc1cc2c(cc1[S+](=O)([O-])Nc1ccc(Cl)c(Cl)c1)CCC(=O)N2`, the Potency result in assay [1], in assay [2], in assay [5] and in assay [4] was “inactive” each time.
On to `O=C1Cc2cc(S(=O)(=O)N3CCN(c4ccc(Cl)cc4)CC3)ccc2N1`, for which the Potency result in assay [1], in assay [2] and in assay [5] was “inactive” throughout.
Take `N#Cc1ccc(-c2ccc(CNc3ccc(N4CCOCC4)cc3)cn2)cc1`: the Potency is 6.34 µM (active) in assay [1], 12.7 µM (active) in assay [2] and 4.49 µM (active) in assay [4]. In assay [3], the Potency entry was “inactive”.
The like results for `O=C(CCC1CCCN(S(=O)(=O)c2ccccc2F)C1)NCCCN1CCOCC1` (stereo unspecified) were, in that order, “inactive”, “inactive”, “inactive” and “inactive”.
The like results for `CN(C)c1ccc(-c2csc(N3CCC(C(N)=O)CC3)n2)cc1` were, in that order, 11.3 µM (active), 12.7 µM (active), 8.96 µM (active) and 14.2 µM (active).
`Oc1cc2c(cc1CN1CCN(c3ncccn3)CC1)OCO2`: the Potency in assay [1] is 7.12 µM (active); in assay [2] it was 10.1 µM (active); in assay [3], 2.01 µM (active); in assay [4], 5.65 µM (active).
Taken in the same sequence, the figures for `Cc1ccc(-c2cccc(C=O)c2)c(C)c1` were “inactive”, “inactive”, “inactive” and “inactive”.
Consider `Cc1ccc(S(=O)(=O)Nc2cnccc2C(=O)Nc2nc(-c3ccco3)cs2)cc1`, for which the Potency in assay [1] was 7.98 µM (active); in assay [2], 7.12 µM (active); in assay [4], 0.798 µM (active). In addition, the Potency result in assay [5] was “inactive”.
Take `CC(=O)c1c(C)n(-c2cccc(Cl)c2)c2ccc(OC(=O)c3ccccc3)cc12`: the Potency entry in assay [1], in assay [2], in assay [3] and in assay [4] was “inactive” in each case.
In the case of `Cc1cc(NS(=O)(=O)c2ccc(Nc3nc(-c4ccc(C)c(C)c4)cs3)cc2)no1`, the Potency in assay [1] is 0.896 µM (active). Besides, the Potency entry in assay [2] and in assay [5] was “inactive” in each case.
In the case of `Cc1cccc(C(=O)NCc2nnc3cc(-c4nc(C)no4)ccn23)c1`, the Potency entry in assay [1], in assay [2], in assay [3] and in assay [4] was “inactive” throughout.
Consider `Cc1ccc(S(=O)(=O)Nc2cccc3cccnc23)c([N+](=O)[O-])c1`, for which the Potency entry in assay [6] is “inactive”.
Still for that read-out and setting: the value for `O=C(O)c1ccc(O)c2ncc(NCC3CCCN(CCc4ccccc4)C3)cc12` (stereo unspecified) was “inactive”.
Regarding `CC(O)c1ccc(-c2ccc3ncnc(NCc4nccs4)c3c2)o1` (stereo unspecified), the Potency result in assay [1] and in assay [5] was “inactive” throughout. Moreover, the Potency in assay [4] is 10.1 µM (active).
With `CC(C)(C)OC(=O)N1CCN(c2ccc(NCc3ccc4c(c3)OCO4)cc2)CC1`, the Potency result in assay [6] was “inactive”.
`O=C(O)c1cccc(-c2noc(-c3ccc(C(F)(F)F)cc3)n2)c1`: in assay [6], the Potency entry is “inactive”.
On to `CC(C)(C)c1ccc(-c2nnc(NC(=O)Nc3ccc4ccccc4c3)s2)cc1`, for which the Potency in assay [1] is 10.1 µM (active); in assay [4], 11.3 µM (active). For the same compound, the Potency entry in assay [5] is “inactive”.
Turning to `CN1CCN(c2ccc(-c3cc(O)c4ncccc4c3)cc2)CC1`, the Potency entry in assay [6] is “inactive”.
Same read-out and setting: the entry for `COc1cc(NS(=O)(=O)c2ccc(C)cc2)c2ncccc2c1` is “inactive”.
With `O=C1Cc2cc(S(=O)(=O)N3CCN(c4ccc([N+](=O)[O-])cc4)CC3)ccc2N1`, the Potency result in assay [1] and in assay [5] was “inactive” each time.
`O=C(O)c1cccc(-c2noc(-c3ccc(Cl)cc3)n2)c1`: the Potency entry in assay [6] was “inactive”.
Regarding `CCOCCCNC(=O)Nc1cc(C(=O)NCc2ccc(C(C)C)cc2)ccc1N1CCCC1`, the values for the Potency in assay [1] and in assay [4] were 0.726 µM (active) and 2.89 µM (active), respectively.
Regarding `COc1ccc(-c2nc(-c3cccc(C(=O)O)c3)no2)cc1`, in assay [6], the Potency result is “inactive”.
As to `COc1ccnc(NC(=S)N2CCN(c3cccc(Cl)c3Cl)CC2)c1`, the Potency in assay [1] is 10 µM (active); in assay [4], 4 µM (active).
On to `COc1ccccc1-c1nc(-c2cccc(C(=O)O)c2)no1`, for which, in assay [6], the Potency entry was “inactive”.
On the same count and under the same terms, the value for `COc1cccc(Cn2ncc3c4sc(B(O)O)cc4n(C)c3c2=O)c1` was “inactive”.
The same measure, in the same setting: the value for `O=S(=O)(Nc1cccc2cccnc12)c1ccc2ccccc2c1` was “inactive”.
Regarding `O=[N+]([O-])c1ccc(S(=O)(=O)Nc2cnc3ccccc3c2)cc1`, the Potency result in assay [1], in assay [5] and in assay [4] was “inactive” in each case.
With `Oc1cc(Nc2ccc(N3CCCCC3)cc2)cc2cccnc12`, the Potency result in assay [6] is “inactive”.
Take `CC(CN1c2ccccc2Sc2ccc(S(=O)(=O)N(C)C)cc21)N(C)C` (stereo unspecified): the Potency result in assay [6] was “inactive”.
Same read-out and setting: the value for `Cc1ccc(C)c(SC2=NS(=O)(=O)c3cc(C(=O)NCc4ccccc4)ccc32)c1` was “inactive”; that for `Oc1ccc(CNc2ccccc2C(F)(F)F)c2cccnc12` was “inactive”.
As to `Cc1ccnc(NC(=S)N2CCN(c3cccc(C(F)(F)F)n3)CC2)c1`, the Potency result in assay [6] was “inactive”.
`CC(C)(C)NS(=O)(=O)c1cccc(Nc2nn3c(=O)c4ccccc4nc3s2)c1`: the Potency is 22.5 µM (active) in assay [1] and 11.3 µM (active) in assay [4]. Moreover, the Potency result in assay [5] is “inactive”.
On to `CS(=O)(=O)c1cccc(-c2csc(N3CCC(C(N)=O)CC3)n2)c1`, for which, in assay [6], the Potency entry is “inactive”.
For the compound `Cc1ccc(CN(C)c2ncnc3ccc(-c4ccc5c(c4)OCO5)cc23)o1`, the Potency in assay [1] is 15.8 µM (active); in assay [4], 8.96 µM (active). For the same compound, the Potency result in assay [5] was “inactive”.
With `O=C(O)c1cccc(-c2noc(-c3cccc(F)c3)n2)c1`, the Potency result in assay [6] was “inactive”.
Consider `CNc1nc(Nc2ccc(C(=O)N3CCOCC3)cc2OC)nc2[nH]cc(Cl)c12`, for which the Potency result in assay [6] was “inactive”.
On the same count and under the same terms, the value for `COc1ccc(OC)c(N2C(=O)C(Cl)=C(N3CCCCC3)C2=O)c1` was “inactive”; that for `CCCCN(C)C(=O)Cn1nc(-c2ccc(C(C)=O)cc2)ccc1=O` was “inactive”.
As to `COc1ccnc(NC(=S)N2CCN(c3ccc(Cl)cc3Cl)CC2)c1`, the Potency was 11.2 µM (active) in assay [1] and 5.65 µM (active) in assay [4].
With `COc1ccc(C2c3c(N)nc(CCc4ccccc4)nc3Oc3ccc4ccccc4c32)cc1OC` (stereo unspecified), the Potency result in assay [1] and in assay [5] was “inactive” in each case.
Regarding `COc1ccc(C(O[C@@H]2O[C@H](CO)[C@@H](O)[C@H](O)[C@H]2O)C(CO)Oc2ccc(/C=C/CO)cc2OC)cc1O` (stereo partly specified), in assay [6], the Potency entry was “inactive”.
Turning to `O=C1c2ccccc2C(=O)N1c1cccc(=O)[nH]1`, the Potency result in assay [1], in assay [5] and in assay [4] was “inactive” throughout.
Take `Cc1ccnc(NC(=S)N2CCN(c3ccc(Br)cc3)CC2)c1`: the Potency result in assay [6] is “inactive”.
For the compound `Cc1cnc(-c2ccccc2C(F)(F)F)nc1NCc1ccc(-c2cccnc2)cc1`, the Potency result in assay [6] was “inactive”.
With `Cc1cc(C)nc(NC(=S)N2CCN(c3ccc(F)c(Cl)c3)CC2)c1`, the values for the Potency in assay [1] and in assay [4] were 7.08 µM (active) and 6.34 µM (active), respectively. In addition, in assay [5], the Potency entry is “inactive”.
`N#Cc1ccc(-c2nc3ccccc3s2)cc1`: the Potency result in assay [6] was “inactive”.
Turning to `Cc1ccc(-c2ccc(CNc3nc(-c4ccccc4C(C)C)nc4ccsc34)cc2)cn1`, the Potency entry in assay [6] was “inactive”.
Take `CC(=O)Nc1sc2c(c1-c1ccc(C#N)cc1)CCNC2`: the Potency result in assay [1], in assay [5] and in assay [4] was “inactive” each time.
